Hit rate of the full screen: of about 150,000 compounds, about 540 (0.36%) showed an effect of 50% or more. The full list was thinned out, with strong results kept by preference.

Broadly, the % Inhibition is the drop in the measured response relative to a control, in per cent.

For the experiment, the system named is Plasmodium falciparum. The experiment is described as follows: Primary screen in NF54 nanoGlo assay, in single point, at 2uM, 72h; a lower Z score goes with more inhibition. The experiment is classed as functional, Erythrocyte. The note with it: timepoint 72 hour.
On to `CCOc1ccccc1C(=O)N1CCC[C@](c2nnnn2CCC(C)C)(N(C)C)C1`, for which the “% Inhibition” value is listed as -2% and the Z score turned out to be 0.29.

Turning to `Cc1cc(CS(=O)(=O)[C@@H](C)C(=O)NCc2ccccc2)on1`, the “% Inhibition” value is on record as -12% and the Z score is reported as 2.41.

On to `CCOc1ccc(Nc2c3ccccc3nc3ccccc23)cc1`, for which the “% Inhibition” value is 81% and the Z score was -10.53.

As for `COC[C@H]1CCCCN1C(=O)c1ccnc(C2CCCC2)n1`, the “% Inhibition” value is reported as 7% and the Z score is listed as -1.03.

Consider `COc1ccccc1NC(=O)C1C(=O)NC23CCCCC2C1c1ccccc1O3` (stereo unspecified), for which the “% Inhibition” value is listed as -8% and the Z score stood at 1.04.

Regarding `CCO[C@H]1CN(C)C[C@@H]1Nc1cc(C)nc(Nc2cccc(O)c2)n1`, the “% Inhibition” value is recorded as -6% and the Z score was found to be 1.08.

With `COC(=O)c1ccc(C)c(NC(=O)c2cn(C)cn2)c1O`, the “% Inhibition” value is given as -2% and the Z score is 0.17.

As to `O=C(c1cccs1)N(Cc1ccccn1)c1nc2ccccc2s1`, the “% Inhibition” value is listed as 4% and the Z score is -0.46.

As to `Cc1c(C(c2c(C)n(C)n(-c3ccccc3)c2=O)c2c[nH]c3ccccc23)c(=O)n(-c2ccccc2)n1C`, the “% Inhibition” value is recorded as -6% and the Z score was determined as 0.93.

With `CC(NS(=O)(=O)N(C)C(C)C)C1CCCO1` (stereo unspecified), the “% Inhibition” value is recorded as -8% and the Z score is 1.17.

Take `OCc1ccnc(-c2cc(O)cc(CC[C@H]3CCCCN3)c2)c1`: the “% Inhibition” value was -3% and the Z score is recorded as 0.48.

With `Cc1ccc([C@H](C)NC(=O)CCc2ccc3[nH]cnc3c2)cc1`, the “% Inhibition” value is given as -2% and the Z score is 0.33.

Consider `CC1=CC(=[N+](CCO)CCO)C=C/C1=C(\c1ccc(N(CCO)CCO)cc1C)c1ccccc1Cl`, for which the “% Inhibition” value came out at 86% and the Z score was -10.15.

For `O=C(CNC(=O)NC1CC1)NCCc1cc(F)cc2c1OCOC2`, the “% Inhibition” value came out at -2% and the Z score is listed as 0.2.

Consider `O=C1CCCCN1CCC(=O)N1CCc2onc(-c3cccc4ccccc34)c2C1`, for which the “% Inhibition” value was found to be -1% and the Z score is given as 0.1.

On to `Cc1ccsc1-c1noc([C@@H]2COCCN2C)n1`, for which the “% Inhibition” value was 87% and the Z score came to -14.98.

With `CC(NCc1ccc(Br)c2cccnc12)C1CCOC1` (stereo unspecified), the “% Inhibition” value is listed as -5% and the Z score was determined as 0.52.

Consider `CCN1CC(=O)N[C@H]2CN(C(=O)c3cnn(CC)c3C)CC[C@@H]2OCc2cccc(c2)Oc2cc(OC(C)C)cc(c2)C1=O`, for which the “% Inhibition” value was -5% and the Z score is recorded as 0.73.

As for `COCCN1CC[C@H](CN(C)S(=O)(=O)Cc2ccc(Cl)cc2)C1`, the “% Inhibition” value is given as -6% and the Z score is reported as 1.12.

For `Cc1ccc(C)c(C(=O)N[C@@H](C)c2nc(-c3cccnc3)cs2)c1`, the “% Inhibition” value is on record as 0% and the Z score is reported as -0.01.

Regarding `COc1cc(Cl)c(C)cc1NC(=O)c1nc2cc(C)c(C)cc2n(C)c1=O`, the “% Inhibition” value was 37% and the Z score was 0.48.

As for `Cc1ccc2nc(-c3cnoc3C)cn2c1`, the “% Inhibition” value came to 0% and the Z score stood at 0.04.

With `C[C@@H]1CC[C@H](CO)N1C(=O)Cc1cccc(C(F)(F)F)n1`, the “% Inhibition” value is on record as 3% and the Z score was -0.37.

As to `Cc1nc(C)c(CC(=O)N2CCN(c3ccccc3)CC2)c(=O)[nH]1`, the “% Inhibition” value was determined as -33% and the Z score was 3.87.

In the case of `Cc1ccccc1CNC1C(=O)NCCC1C` (stereo unspecified), the “% Inhibition” value is 74% and the Z score was 1.17.

Take `Oc1ccccc1-c1cc(-c2ccccc2)c2c(ccc3ccccc32)n1`: the “% Inhibition” value came to -5% and the Z score was 0.64.

As to `CC(=O)N1CCC(C(NC(=O)c2cccs2)C(=O)N2CCCCC2C)CC1` (stereo unspecified), the “% Inhibition” value is 4% and the Z score was -0.78.

For the molecule `COc1cccc(-c2nsc(C(=O)NCc3cccs3)c2N)c1`, the “% Inhibition” value is listed as 18% and the Z score is recorded as -2.8.

In the case of `O=C(CC1CCC(F)(F)CC1)Nc1ccc2c(c1F)CCNC2`, the “% Inhibition” value was -13% and the Z score came to 1.83.

On to `Clc1ccc(Cn2cc(CNCCCn3ccnc3)c3ccccc32)c(Cl)c1`, for which the “% Inhibition” value turned out to be 98% and the Z score is on record as -10.9.

As for `Cc1cc(=O)c(C(=O)Nc2ccnc(NC(=O)OC(C)(C)C)c2)c[nH]1`, the “% Inhibition” value was found to be -2% and the Z score is 0.38.

For the molecule `CC1(C)CCC(Nc2ccc(C(N)=O)nn2)CC1`, the “% Inhibition” value came to 77% and the Z score is reported as -11.08.

Consider `CCOc1ccc2c(n1)CCN(C(=O)c1ccsc1)C2`, for which the “% Inhibition” value came to 36% and the Z score is given as 1.41.

Take `COCC(C)(C)c1noc(-c2ccc(C(F)(F)F)c(=O)[nH]2)n1`: the “% Inhibition” value is -6% and the Z score worked out at 0.62.

Turning to `O=C(CC1CCCCC1)NCC1CCN(c2cc(-c3cccnc3)n[nH]2)CC1`, the “% Inhibition” value is -17% and the Z score was found to be 1.71.

With `CC(C)(C(=O)N[C@H]1CCN(Cc2cccnc2)C[C@@H]1O)N1CCOCC1`, the “% Inhibition” value came to -3% and the Z score is given as 0.41.

As for `CCC(=O)NCc1nc2c(n1C)CN(C(=O)c1ccc(CC)cc1)CC2`, the “% Inhibition” value is 2% and the Z score is on record as -0.2.

On to `Cc1cc(=O)[nH]c(-n2nc(C3CC3)cc2NC(=O)C(c2ccccc2)c2ccccc2)n1`, for which the “% Inhibition” value came out at 86% and the Z score is listed as -11.5.

`CCN(CCN(C)C)C(=O)c1cccc(-c2ncccc2C)c1`: the “% Inhibition” value is -6% and the Z score was 0.81.

For `c1cc(CN2CCC[C@H](CN3CCCC3)C2)co1`, the “% Inhibition” value was -3% and the Z score is 0.59.

For the molecule `CN1CCC(N2CCC(CN(Cc3ccncc3)Cc3c(F)cccc3Cl)CC2)CC1`, the “% Inhibition” value is given as 98% and the Z score was determined as -9.12.

As to `Cc1cc(C)c(-c2ccc(C(=O)N(C)CCn3ccnc3C)cc2)cc1C`, the “% Inhibition” value is on record as -5% and the Z score is 0.69.

As to `CCOC1CC(NCc2c[nH]nc2-c2cccnc2)C12CCC2` (stereo unspecified), the “% Inhibition” value was -10% and the Z score amounted to 1.18.

The record behind these values is ChEMBL document CHEMBL4888484, “Replenishing the malaria drug discovery pipeline: Screening and hit evaluation of the MMV Hit Generation Library 1 (HGL1) against asexual blood stage Plasmodium falciparum ,using a nano luciferase reporter read-out” (2022).
